Experimental data as given in PubChem BioAssay (NCI).
The panel holds about 83,000 compounds, 20% with a hit somewhere; the sample as a whole holds those more often.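 In brief: 96-well plates, 48 h treatment, single concentration, percent growth endpoint.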 Activity calls are given as the source filed them. How the source made its calls: active means growth percent below 10; inactive means the rest.

System: EKVX NSCLC
Test: NCI-60 one-dose screen, 48 h (100 = growth as untreated, 0 = no growth, -100 = all killed)
Conditions: 10 µM unless noted

SMILES | growth
CC(C)=CCC[C@](C)(O)[C@H]1CC[C@]2(C)[C@@H]1CC[C@@H]1[C@@]3(C)C/C(=C/c4ccc(Br)cc4)C(=O)C(C)(C)[C@@H]3CC[C@]12C | 94.3% (inactive)
O=Cc1nc2ccccc2[nH]1 | 94.5% (inactive)
Cn1cc(-c2nc(-c3c[nH]c4ncccc34)cs2)c2ccccc21 | 22.7% (inactive)
Nc1ccc(Br)cn1 | 110% (inactive)
Cn1cc(-c2csc(-c3cn(C(=O)OC(C)(C)C)c4ccccc34)n2)c2cccnc21 | 72.3% (inactive)
CC(C)(C)c1ccc(OCCCCCCCN2CCNCC2)cc1 | 70% (inactive)
Nc1ccc(Cl)cn1 | 97.4% (inactive)
Cc1ccc(-c2nc([P+](c3ccccc3)(c3ccccc3)c3ccccc3)c(N3CCOCC3)o2)cc1 | 17.6% (inactive)
C=C(C)[C@@H]1CC[C@]2(C)[C@H](CC=C3[C@@H]4CC(C)(C)CC[C@]4(C=O)CC[C@]32C)[C@@]1(C)CCCN | 94.5% (inactive)
O=C1C(Cl)=C(Nc2ccc(S(=O)(=O)c3ccc(NC4=C(Cl)C(=O)c5ccccc5C4=O)cc3)cc2)C(=O)c2ccccc21 | 59.1% (inactive)
COC(=O)[C@]12CC[C@@H](C(=O)/C=C/c3cccnc3)[C@@H]1[C@H]1CC[C@@H]3[C@@]4(C)C/C(=C/c5cccnc5)C(=O)C(C)(C)[C@@H]4CC[C@@]3(C)[C@]1(C)CC2 | -76.3% (active)
CCCCC(=O)OC1CCCCC1C (stereo not drawn) | 104% (inactive)
COc1ccc(/C=C/C(=O)NCCO)cc1 | 98.7% (inactive)
